Screens from PubChem.
Compounds with a hit are over-represented: about 4.1% of the library has one in this group of screens.
Jurkat NFkB inh: inhibitors of the PMA/ionomycin-induced NF-kB reporter in Jurkat cells; PMA/ionomycin-induced NF-kB luciferase reporter, luminescence; inhibition, % at 4 µM; 330,000 tested, 0.53% active; in the data active = inhibition above about 50%
Mdm2 MdmX PPI: disrupts the human Mdm2-MdmX interaction. inhibition, % at 8 µM. SaOS-2 split-luciferase Mdm2/MdmX complementation, luminescence. O15151+Q00987. 330,000 tested, 3% active;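 active = inhibition of at least 50% at 8 µM in the primary screen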
Target sequence (O15151 whole entry, looked up): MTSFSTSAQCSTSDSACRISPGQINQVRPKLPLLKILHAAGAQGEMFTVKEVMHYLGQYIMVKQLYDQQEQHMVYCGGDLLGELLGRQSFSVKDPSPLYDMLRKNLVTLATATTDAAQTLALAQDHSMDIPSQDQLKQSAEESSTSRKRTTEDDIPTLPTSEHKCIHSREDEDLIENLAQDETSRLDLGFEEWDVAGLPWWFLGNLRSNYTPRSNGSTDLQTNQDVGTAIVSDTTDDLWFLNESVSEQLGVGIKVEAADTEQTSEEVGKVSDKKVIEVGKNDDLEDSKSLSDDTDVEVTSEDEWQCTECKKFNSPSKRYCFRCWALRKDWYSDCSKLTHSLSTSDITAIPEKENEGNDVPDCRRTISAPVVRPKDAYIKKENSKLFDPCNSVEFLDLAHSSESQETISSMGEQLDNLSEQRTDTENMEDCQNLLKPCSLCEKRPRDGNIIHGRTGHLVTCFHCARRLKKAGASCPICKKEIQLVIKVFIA
Target sequence (Q00987 whole entry, looked up): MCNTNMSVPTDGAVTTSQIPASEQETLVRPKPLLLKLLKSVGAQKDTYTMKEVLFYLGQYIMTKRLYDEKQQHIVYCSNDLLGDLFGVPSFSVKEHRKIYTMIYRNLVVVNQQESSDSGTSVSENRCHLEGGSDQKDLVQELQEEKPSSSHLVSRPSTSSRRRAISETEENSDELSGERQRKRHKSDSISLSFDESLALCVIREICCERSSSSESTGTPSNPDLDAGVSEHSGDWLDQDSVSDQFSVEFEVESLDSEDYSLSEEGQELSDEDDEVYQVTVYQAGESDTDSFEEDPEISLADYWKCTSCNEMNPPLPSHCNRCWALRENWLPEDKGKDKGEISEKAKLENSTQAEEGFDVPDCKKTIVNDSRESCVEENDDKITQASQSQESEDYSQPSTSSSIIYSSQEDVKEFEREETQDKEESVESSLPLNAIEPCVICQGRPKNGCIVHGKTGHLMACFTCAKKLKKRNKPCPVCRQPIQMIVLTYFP
aSyn 5UTR inh: MLPCN primary screen, SNCA 5' untranslated region; inhibition, % (tested at 7.5 µM); AID 1813; alpha-synuclein 5'UTR reporter, inhibitor activity; 300,000 tested, 0.82% active; in the data active = inhibition above about 60%; inconclusive = no clear call, values can overlap the other calls;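 note: H4 neuroglioblastoma cells stably carrying SNCA 5'UTR luciferase fusion; 0% = DMSO wells and 100% = positive control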
697 NFkB inh: lowers PMA/ionomycin-induced NF-kB signal in 697 B cells | inhibition, % at 4 µM | 697 B-cell NF-kB luciferase reporter, 16 h | 330,000 tested, 0.33% active; in the data active = inhibition above about 35%
Gli-Sufu antag: Gli-Sufu pathway antagonism | Sufu-KO-LIGHT fibroblasts, Gli luciferase reporter luminescence | inhibition, % at 5 µM | 340,000 tested, 0.74% active | AID 588413;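 active = inhibition above about 55%, limit read from the data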;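 note: 0% = DMSO-treated cells and 100% = wells with medium but no cells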
KLF5 inh: suppresses KLF5 promoter-driven expression | DLD-1 KLF5 promoter-luciferase reporter, luminescence | inhibition, % at 5 µM | 290,000 tested, 0.23% active;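 active = inhibition above a per-plate limit of that plate's mean compound inhibition plus 3 SD, cut at about 60% in these data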;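 note: 0% = DMSO wells and 100% = LY294002 at 200 µM; higher means less KLF5 promoter-driven luciferase light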
Mdm2 MdmX conf: human Mdm2/MdmX binding inhibition, confirmed; luminescent assay; inhibition, % at 8 µM; 10,000 tested, 55% active; shares compounds with Mdm2 MdmX PPI; in the data active = inhibition above about 40%
FLuc counter: inhibits full-length luciferase, flagging false Mdm2/MdmX hits; shares compounds with Mdm2 MdmX PPI; SaOS-2 full-length luciferase counterscreen, luminescence; inhibition, % at 8 µM; 6,200 tested, 77% active;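 active = mean inhibition at 8 µM reaching about 37%, which flags the compound as non-specific, limit read from the data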;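 note: p53-null SaOS-2 cells with luciferase driven by a doxycycline-inducible promoter; compound on cells about two nights before reading with doxycycline added after day one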
Starred values were filed as active, the others as inactive; u = inconclusive; x = no result shown.

SMILES	Jurkat NFkB inh	Mdm2 MdmX PPI	aSyn 5UTR inh	697 NFkB inh	Gli-Sufu antag	KLF5 inh	Mdm2 MdmX conf	FLuc counter
O=C(Oc1c(-c2ccccc2)c(=O)n2c3c(cccc13)CC2)c1ccccc1	5.5	47.6	-23.9	29.1	-6.5	0.2	x	x
COc1ccc2c(c1)C(=O)[C@@H](O)[C@H](c1ccc(OC)c(Br)c1)O2	-30.0	26.3	-41.5	-11.0	6.7	-30.4	x	x
COC(=O)c1cccc(NC(=O)CC2C(=O)NCCN2C(=O)c2ccc(F)cc2F)c1 (centres undefined)	-3.8	-19.0	17.7	26.7	-1.3	-23.7	x	x
CC(C)N(C(=O)[C@H]1C[C@H](CC(=O)NCC23CC4CC(CC(C4)C2)C3)C(=O)N2CCc3c([nH]c4cc(-c5ccco5)ccc34)[C@]12C)C(C)C	x	69.8*	x	0.8	-2.6	x	3.2	x
CCn1cc(C(=O)NCCCOC(C)C)c(=O)c2cc(S(=O)(=O)N3CCCC3)ccc21	-5.5	1.4	-5.7	-28.2	-23.4	-24.4	x	x
Cc1ccc(Cn2c(C(CO)Nc3nc(-c4ccc(F)cc4)cs3)nc3ccccc32)cc1 (centres undefined)	-4.3	60.3*	-27.3	9.1	17.9	x	29.1	x
COc1cc(CNCCc2ccccc2)cc(Cl)c1OCc1ccccc1	4.1	77.9*	7.0	8.5	11.8	-46.6	37.9	x
C[C@@H]1Cc2c(O)c(O)cc(O)c2C(=O)O1	16.9	10.0	11.2	9.3	1.2	x	x	x
CC(=O)Nc1ccc(C(=O)Nc2cccc(S(=O)(=O)N(C)c3ccccc3)c2)cc1	1.8	15.6	x	-2.4	-21.5	x	x	x
Cc1ccc(C)c(S(=O)(=O)N2CCN(Cc3ccc(O)c4ncccc34)CC2)c1	15.9	78.1*	73.9*	-42.2	73.5*	26.2	71.2*	36.5*
CCSc1nc(-c2ccccc2)nc(C(Cl)Cl)n1	-7.0	98.3*	123.0*	-6.9	15.3	-13.3	99.7*	4.1
O[C@@H](c1cc(C(F)(F)F)nc2c(C(F)(F)F)cccc12)[C@H]1CCCCN1	15.4	99.2*	5.2	-21.7	2.1	x	77.8*	46.6*
O=c1oc2ccccc2cc1-c1cn2cccnc2n1	-108.8	-51.5	-65.4	-116.2	-63.4	-204.9	x	x
COc1cc(OC)c(NC(=O)/C=C/C(=O)O)cc1Cl	16.5	20.6	4.4	6.4	-20.8	12.3	x	x
Cc1ccc(CN=c2c([N+](=O)[O-])nn(-c3ccc4c(c3)OCCO4)n2O)cc1	-92.1	-148.0	-132.5	-72.8	-16.4	-51.2	x	x
O=C(COc1ccc(C(=O)Nc2ccc(Cl)cc2)cc1)NCc1ccccc1	-12.4	61.7*	-18.3	17.1	-1.3	33.2	23.8	x
CC(=O)c1cn(CC(=O)Nc2cccc(C)c2C)c2ccccc12	37.9	10.2	-20.9	9.0	14.1	-22.1	x	x
CN(C(=O)c1ccc(S(=O)(=O)N2CCOCC2)cc1)C1CCS(=O)(=O)C1 (centres undefined)	17.3	-15.4	2.0	24.8	-4.8	x	x	x
O=C(Cc1ccc(Cl)cc1)Nc1ccc2oc(-c3ccncc3)nc2c1	-9.4	54.9*	3.7	-13.3	3.6	-16.5	21.1	x
Cc1ccc(Cn2nnnc2CN2CCC(c3nc4ccc(Cl)cc4[nH]3)CC2)cc1	44.6	58.1*	78.3*	18.2	35.4	46.0	37.6	46.4*
CCOC(=O)C1CC(CN2C(=O)c3ccccc3C2=O)OC1=O (centres undefined)	x	x	x	x	-3.2	x	x	x
Cc1nc2cc(-c3ccccc3)sc2c(=O)n1N	34.8	62.3*	110.7*	9.3	33.9	65.0*	55.6*	30.0
CC(C)CNC(=O)NC(=O)COC(=O)Cn1cnc2ccccc2c1=O	0.3	14.3	3.7	3.6	-2.1	-19.7	x	x
CC(NS(=O)(=O)OCC(Cl)(Cl)Cl)c1ccc(Br)cc1 (centres undefined)	8.0	-6.2	11.7	19.6	-7.2	6.3	x	x
COc1ccc(Cl)cc1-c1nc(-c2ccc(NC(=O)c3ccncc3)cc2)no1	2.6	6.0	2.5	-23.6	5.5	-1.7	x	x
SMILES	Jurkat NFkB inh	Mdm2 MdmX PPI	aSyn 5UTR inh	697 NFkB inh	Gli-Sufu antag	KLF5 inh	Mdm2 MdmX conf	FLuc counter
C[C@]12c3[nH]c4ccc(Cl)cc4c3CCN1C(=O)[C@@H](CC(=O)NCc1cccc(C(F)(F)F)c1)C[C@@H]2C(=O)N1CCCCC1	x	81.3*	x	8.5	1.1	x	2.1	x
CC[C@]12c3[nH]c4ccc(Cl)cc4c3CCN1C(=O)[C@@H](CC(=O)NCc1cccc(C(F)(F)F)c1)C[C@@H]2C(=O)N1CCN(C(=O)c2ccco2)CC1	x	58.3*	x	1.3	5.9	x	10.5	x
COc1ccc(-c2cn[nH]c2-c2ccc(O)cc2O)cc1	-3.8	71.1*	-25.7	10.7	-9.9	5.5	69.5*	25.3
Cc1ccc(-c2[nH]c3cc(C(N)=O)ccc3c(=O)c2O)cc1	2.9	34.3	-21.0	-14.7	-7.0	x	x	x
Cc1noc(C)c1COc1ccccc1C(=O)NCCOc1ccccc1	7.2	-5.9	x	-11.9	-6.8	x	x	x
Cc1ccc(Cl)cc1N1CCN(CC(=O)Nc2ccc(CN3CCCCC3)cc2)CC1	-9.3	69.5*	-7.6	-11.7	8.8	-32.7	43.1*	59.6*
O=C(OCC(=O)N1CCCC1=O)C1COc2ccccc2O1 (centres undefined)	-5.9	32.4	-1.8	0.9	-2.1	-30.1	x	x
O=C(Cc1nnc(NC(=O)Nc2ccccc2)s1)Nc1ccccc1	-5.1	9.7	-1.7	-22.7	7.0	-15.9	x	x
Cc1c(Br)c([N+](=O)[O-])nn1CC(=O)NCCc1c[nH]c2ccccc12	-11.3	13.8	27.6	12.1	5.3	-10.1	x	x
CCOC(=O)C1CCN(C(=O)Cn2nc(C)n3c(cc4cc(F)ccc43)c2=O)CC1	-5.9	5.1	-10.7	6.1	1.8	-13.1	x	x
Cc1ccccc1NC(=O)COC(=O)/C=C/c1cccc(C(F)(F)F)c1	16.8	14.0	-8.8	7.6	0.0	-25.8	x	x
OC(COCc1cccs1)CN1CCN(c2cccc(C(F)(F)F)c2)CC1 (centres undefined)	-5.6	19.9	13.7	-5.5	22.9	-18.1	x	x
Cc1ccc2c(c1)c(N=O)c(O)n2Cc1ccc(Cl)cc1	20.7	60.3*	4.4	9.5	-22.0	-4.8	36.3	x
COc1ccc(CCNC(=O)c2cc3c(=O)n4ccccc4nc3n(Cc3ccco3)c2=N)cc1OC	17.6	62.4*	18.8	-12.2	37.8	-43.1	40.9*	26.2
O=C(NCC1COc2ccccc2O1)c1ccc(NC(=O)C(c2ccccc2)c2ccccc2)cc1 (centres undefined)	-4.8	62.9*	-2.3	-24.1	10.3	8.0	45.3*	55.4*
Cc1cc(OCC(O)CNC(C)c2ccccc2)ccc1C(C)C (centres undefined)	0.0	58.8*	0.5	-1.9	14.3	-11.6	17.3	x
O=C1CCCCc2sc(Br)c([N+](=O)[O-])c2N1	12.5	63.6*	32.6	13.0	-0.9	-15.3	30.1	56.5*
Cc1cc(C)cc(NC(=O)CSc2nc3[nH]ncc3c(=O)[nH]2)c1	12.9	60.2*	-8.0	-4.4	-35.7	8.1	61.6*	49.6*
